Source: PubChem BioAssay (NCATS)
“And” between values parts separate entries of the source, which are not always exact repeats. Equal entries are not always repeated. Inconclusive results are not listed. Values without a mark were called inactive. The source made the active and inactive calls. The call rests on the fitted dose curve; in most records, active means well fitted curve in the direction sought with a large enough effect; inconclusive means small, poorly fitted or top-dose-only effect, or another doubt; inactive means no such curve, though single readings can be large; an effect the other way counts as inactive or inconclusive.

What was measured:
[1] = target: Cellular tumor antigen p53 (Homo sapiens) (UniProt P04637); experiment: Primary qHTS for small molecule compounds that upregulate eGFP-tagged delta133p53alpha (in N-terminal) cells. (AID 2060322); conditions: NCI-H358 eGFP-delta133p53alpha fluorescence, 24 h; activation: stronger effect = higher value; further: nearly all actives have a fitted effect of over 75% in size;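 on activation: cells pre-induced with doxycycline then dosed without doxycycline; series mostly up to about 56 µM; 0% = DMSO vehicle and 100% = reference activator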
In short: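 NCI-H358 cells pre-induced 24 h with 10 ng/ml doxycycline for eGFP-delta133p53alpha, plated dox-free and exposed 24 h at 37C to titrated compounds. Fixed, Hoechst-stained; gated GFP peak intensity by laser scanning cytometry, normalized to DMSO (0%) and 57.5 uM 5-azacytidine (100%).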

[2] = BET inhibitor-based combinations targeting novel dependencies in MECOM-rearranged (r) AML: OCI-AML3 cell line (AID 2202232); conditions: Potency: OCI-AML3 viability; further: nearly all actives have a fitted effect of over 35% in size
In short: (§1)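 A 48 hr incubation preceded viability reading by CellTiter-Glo, with 15 min room-temperature development. Dose series had 11 points; normalization used DMSO and empty wells; AUC was computed and mean-centered per line as Z-AUC.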

[3] = BET inhibitor-based combinations targeting novel dependencies in MECOM-rearranged (r) AML: MV-4-11 cell line (AID 2202233); further: nearly all actives have a fitted effect of over 45% in size
In short: (§2)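 Each compound is tested in an 11-point concentration series against 500 seeded cells/well for 48 hr. The luminescent viability signal is normalized to DMSO and blank wells, then reduced to AUC and a cell-line-centred Z-AUC.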

[4] = BET inhibitor-based combinations targeting novel dependencies in MECOM-rearranged (r) AML: HNT-34 cell line (AID 2202234); further: nearly all actives have a fitted effect of over 35% in size
In short: as §2

[5] = BET inhibitor-based combinations targeting novel dependencies in MECOM-rearranged (r) AML: AML-194 cell line (AID 2202237; further: nearly all actives have a fitted effect of over 40% in size)
In short: as §1

[6] = BET inhibitor-based combinations targeting novel dependencies in MECOM-rearranged (r) AML: UCSD-AML1 cell line (AID 2202235); further: nearly all actives have a fitted effect of over 40% in size
In short: as §2

[7] = BET inhibitor-based combinations targeting novel dependencies in MECOM-rearranged (r) AML: AML-191 cell line (AID 2202236; further: nearly all actives have a fitted effect of over 35% in size)
In short: as §1
Potency means the concentration at half of the fitted maximal effect.

Chain of Cellular tumor antigen p53 (Homo sapiens) (P04637 whole entry, looked up): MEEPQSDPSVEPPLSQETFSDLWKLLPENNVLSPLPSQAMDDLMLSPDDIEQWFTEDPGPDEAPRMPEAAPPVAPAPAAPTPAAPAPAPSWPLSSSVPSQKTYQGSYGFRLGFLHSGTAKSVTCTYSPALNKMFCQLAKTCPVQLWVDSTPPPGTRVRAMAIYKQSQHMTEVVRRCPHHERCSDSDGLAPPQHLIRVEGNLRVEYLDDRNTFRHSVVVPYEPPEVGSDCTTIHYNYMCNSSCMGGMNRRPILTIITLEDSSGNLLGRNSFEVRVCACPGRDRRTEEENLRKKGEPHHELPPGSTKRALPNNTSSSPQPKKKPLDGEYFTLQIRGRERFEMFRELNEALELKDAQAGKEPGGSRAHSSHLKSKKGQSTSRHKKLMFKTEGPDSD

SMILES | activation [1] | Potency [2] | Potency [3] | Potency [4] | Potency [5] | Potency [1] | Potency [6] | Potency [7]
CC1=CC(=O)c2ccccc2C1=O | 1.69% and -31.8% | 18600 nM (active) | 7420 nM (active) | 23500 nM (active) | 18600 nM (active) |  |  | 
CC(C)C[C@H](NC(=O)CNC(=O)c1cc(Cl)ccc1Cl)B1OC(=O)CC(CC(=O)O)(C(=O)O)O1 (stereo partly specified) |  | 132 nM (active) | 132 nM (active) | 132 nM (active) | 186 nM (active) | 9680 nM (active) | 166 nM (active) | 166 nM (active)
Cc1c(C)c2c(c(C)c1O)CCC(C)(COc1ccc(CC3SC(=O)NC3=O)cc1)O2 (stereo unspecified) | -7.34% | inactive | inactive | 18600 nM (active) | inactive |  |  | inactive
CC(C)(C)c1cc(C(C)(C)C)c(NC(=O)c2c[nH]c3ccccc3c2=O)cc1O | 27.3% | 20900 nM (active) | 23500 nM (active) |  |  |  |  | 
Cc1cc([C@@H](C)Nc2ccccc2C(=O)O)c2nc(N3CCOCC3)cc(=O)n2c1 | 14.9% | 1320 nM (active) | 6610 nM (active) |  |  |  |  | 
O=S(=O)(O)CCSSCCS(=O)(=O)O | -2.01% | inactive | inactive | inactive | inactive |  | inactive | inactive
COc1ccc(-c2ccc3c(N4CCOCC4)nc(N4C[C@@H](C)O[C@@H](C)C4)nc3n2)cc1CO |  | 1180 nM (active) | 1050 nM (active) | 934 nM (active) |  | 21700 nM (active) |  | 
NC1=N[C@H]2[C@H](CS[C@H]2CCCCC(=O)O)N1 | -4.3% | inactive | inactive | inactive | inactive |  |  | inactive
NC(=O)Nc1sc(-c2ccc(F)cc2)cc1C(N)=O | -16.3% | 2350 nM (active) | 1860 nM (active) | 1660 nM (active) |  |  | 1860 nM (active) | 1860 nM (active)
CC(C)(C)OC(=O)CN(Cc1ccc(Cl)cc1)Cc1ccc([N+](=O)[O-])s1 | -41.8% | 7420 nM (active) | 18600 nM (active) |  | inactive |  | inactive | 
CNC(=O)c1cc(COc2nnc(Nc3ccc(Cl)cc3)c3ccoc23)ccn1 | -2.64% | inactive |  |  | inactive |  |  | inactive
COc1c(C)c2c(c(O)c1C/C=C(\C)CCC(=O)OCCN1CCOCC1)C(=O)OC2 | -10.7% | 1320 nM (active) | 662 nM (active) |  |  |  | 1180 nM (active) | 1320 nM (active)
CC(C)(C)c1cnc(CSc2cnc(NC(=O)C3CCNCC3)s2)o1 |  | 372 nM (active) |  | 235 nM (active) | 742 nM (active) | 968 nM (active) |  | 742 nM (active)
O=c1cc(-c2ccccc2)oc2cc(O)c(O)c(O)c12 | -1.25% | 7420 nM (active) |  |  |  |  |  | 18600 nM (active)
NC(=O)[C@@H](CCC(F)(F)F)N(Cc1ccc(-c2ncon2)cc1F)S(=O)(=O)c1ccc(Cl)cc1 | 12.6% | inactive |  |  | inactive |  | inactive | 
CC[C@@]1([C@@H]2O[C@@H]([C@H]3O[C@@](O)(CO)[C@H](C)C[C@H]3C)C[C@H]2C)CC[C@H]([C@]2(C)CC[C@]3(C[C@H](O)[C@@H](C)[C@@H]([C@@H](C)[C@@H](OC)[C@H](C)C(=O)O)O3)O2)O1 | 7.91% |  | 574 nM (active) | 81.1 nM (active) |  |  | 288 nM (active) | 
CN1CCC(=C2c3ccccc3CCc3sccc32)CC1 | -15.1% and 66.1% |  | 33200 nM (active) |  |  |  |  | 
Cn1c(Nc2ccc(C(F)(F)F)cc2)nc2cc(Oc3ccnc(-c4ncc(C(F)(F)F)[nH]4)c3)ccc21 | 0.151% | 2950 nM (active) |  | 332 nM (active) |  |  | 833 nM (active) | 833 nM (active)
Nc1nc(=O)n([C@H]2C[C@H](O)[C@@H](CO)O2)cc1F | -4.59% | 132 nM (active) | 14.8 nM (active) |  | 742 nM (active) |  |  | 186 nM (active)
C[C@@H]1C[C@H]2[C@@H]3CCC4=CC(=O)C=C[C@]4(C)[C@@]3(Cl)[C@@H](O)C[C@]2(C)[C@@]1(OC(=O)c1ccco1)C(=O)CCl | 19.9% |  | 23500 nM (active) |  |  |  |  | 
CCCCCCOC(=O)NC(=N)c1ccc(NCc2nc3cc(C(=O)N(CCC(=O)OCC)c4ccccn4)ccc3n2C)cc1 | -36.8% |  | 8330 nM (active) |  |  |  |  | 
O=c1cc(N2CCOCC2)oc2c(-c3cccc4c3sc3ccccc34)cccc12 | 27.5% | 8330 nM (active) |  |  |  |  |  | 5900 nM (active)
C#Cc1cccc(Nc2ncnc3cc(OCCOC)c(OCCO)cc23)c1 | 34% |  | 2630 nM (active) | 2630 nM (active) |  |  | 13200 nM (active) | 16600 nM (active)
